Assay [1] in a line: qHTS for Inhibitors of Plasmodium falciparum (DD2) proliferation (AID 504314).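 Note: parasite DNA measured by SYBR Green fluorescence after red cell lysis; plate controls were DMSO vehicle for no effect and artemisinin wells for full effect.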 The procedure, abridged: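 SYBR Green growth assay: 72 h compound exposure of infected red cells (2.5% hematocrit, 0.3% parasitemia), then lysis and overnight dye staining, fluorescence 485/535 nm. Values scaled between DMSO and 0.29 uM artemisinin controls.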
(Quantitative high-throughput screening tests each substance at several concentrations.)

Assay [2] in a line: qHTS for Inhibitors of Plasmodium falciparum (GB4) proliferation (AID 504315).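 Note: 0% = DMSO vehicle and -100% = 0.29 µM artemisinin control; nearly all actives have a fitted effect of over 50% in size.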 The procedure, abridged: (§1)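 Parasite growth measured as SYBR Green DNA fluorescence (ex 485, em 535 nm) after overnight lysis following 72 h culture at 37 °C, 0.3% parasitemia, 2.5% hematocrit. Values normalized against DMSO and 0.29 uM artemisinin controls, with plate-stack correction.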
The nature of assay [3]: qHTS for Inhibitors of Plasmodium falciparum (CP250) proliferation (AID 504320).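 Note: plate controls were DMSO vehicle for no effect and 0.29 µM artemisinin control for full effect.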 The method, boiled down: as §1
Assay [4] is described as follows: qHTS for Inhibitors of Plasmodium falciparum (7G8) proliferation (AID 504316). Note: nearly all actives have a fitted effect of over 65% in size. Note: potency is the fitted concentration of half-maximal effect. The procedure, abridged:
as §1

A short description of assay [5]: qHTS for Inhibitors of Plasmodium falciparum (HB3) proliferation (AID 504318). Note: nearly all actives have a fitted effect of over 60% in size. Note: potency is the fitted concentration of half-maximal effect. The method, boiled down: as §1
The target of assay [6] is Cytochrome P450 2C9 (Homo sapiens) (UniProt P11712). Kind of assay: qHTS Assay for Inhibitors and Substrates of Cytochrome P450 2C9 (AID 883). Note: % is set by controls: 0 for no effect and ±100 for the full control effect; nearly all actives have a fitted effect of over 60% in size. The method, boiled down:
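Human CYP2C9 (10nM) with Luciferin-H at 100uM (its KM) in 25mM KPO4; compound preincubated 10 min at 37C, then NADPH regeneration for 60 min at 37C. Luciferin read by luminescence after detection reagent; normalized to 57uM sulphaphenazole as full inhibition.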

In assay [7] the target is Cytochrome P450 3A4 (Homo sapiens) (UniProt P08684). Kind of assay: qHTS Assay for Inhibitors and Substrates of Cytochrome P450 3A4 (AID 884). Note: potency is the fitted concentration of half-maximal effect; nearly all actives have a fitted effect of over 50% in size. The procedure, abridged: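 Luminescent readout of luciferin produced by CYP3A4 (20 nM) dealkylation of Luciferin-PPXE, 25 uM (its KM). NADPH-driven reaction ran 60 min at RT after 10 min compound preincubation; data scaled to 57 uM ketoconazole as 100% inhibition.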
Chain of Cytochrome P450 3A4 (Homo sapiens) (P08684 whole entry, looked up): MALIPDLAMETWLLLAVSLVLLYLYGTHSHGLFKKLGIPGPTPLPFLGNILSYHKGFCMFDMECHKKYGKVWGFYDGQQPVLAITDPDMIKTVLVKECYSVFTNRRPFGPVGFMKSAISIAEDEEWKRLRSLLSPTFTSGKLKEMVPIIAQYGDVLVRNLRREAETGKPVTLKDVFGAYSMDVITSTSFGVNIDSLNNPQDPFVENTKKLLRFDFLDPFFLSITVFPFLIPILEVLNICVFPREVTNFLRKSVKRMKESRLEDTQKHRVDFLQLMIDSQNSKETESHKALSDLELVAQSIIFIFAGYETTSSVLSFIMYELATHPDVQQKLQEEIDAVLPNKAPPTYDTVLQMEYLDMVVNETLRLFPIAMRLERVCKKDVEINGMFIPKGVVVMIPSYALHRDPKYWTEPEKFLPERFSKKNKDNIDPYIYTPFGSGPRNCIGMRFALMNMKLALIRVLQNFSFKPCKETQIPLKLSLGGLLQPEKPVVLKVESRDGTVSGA

Assay [8] has the same target. As to the kind of experiment: qHTS Assay for Activators of Cytochrome P450 3A4 (AID 885). Note: nearly all actives have a fitted effect of over 65% in size. The method, boiled down:
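Luminescent readout of luciferin formed from 25 uM Luciferin-PPXE (KM level) by 20 nM CYP3A4 in 200 mM KPO4, with 60 min NADPH-driven reaction at room temperature after 10 min compound exposure. Ketoconazole (57 uM) defined 100% inhibition.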

A number with no mark means an inactive call. Records with an inconclusive call do not appear. Activity calls are given as the source filed them. Calls come from the whole dose curve; as a rule, active = well fitted curve in the direction sought with a large enough effect; inconclusive = small, poorly fitted or top-dose-only effect, or another doubt; inactive = no such curve, though single readings can be large; an effect the other way counts as inactive or inconclusive.

Chain of Cytochrome P450 2C9 (Homo sapiens) (P11712 whole entry, looked up): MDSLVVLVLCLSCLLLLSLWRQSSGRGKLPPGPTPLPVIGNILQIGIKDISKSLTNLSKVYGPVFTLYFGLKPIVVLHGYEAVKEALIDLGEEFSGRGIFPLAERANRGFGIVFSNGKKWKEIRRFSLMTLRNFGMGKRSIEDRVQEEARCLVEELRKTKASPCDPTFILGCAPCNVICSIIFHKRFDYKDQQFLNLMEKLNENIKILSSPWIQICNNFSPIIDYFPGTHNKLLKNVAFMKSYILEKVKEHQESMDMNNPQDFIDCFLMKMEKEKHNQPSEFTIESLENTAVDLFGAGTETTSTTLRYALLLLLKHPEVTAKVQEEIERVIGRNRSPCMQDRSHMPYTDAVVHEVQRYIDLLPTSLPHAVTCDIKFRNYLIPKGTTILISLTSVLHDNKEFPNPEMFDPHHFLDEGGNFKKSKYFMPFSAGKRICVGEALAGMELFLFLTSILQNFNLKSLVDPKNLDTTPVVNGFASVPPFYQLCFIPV

As for `CCCCS(=O)(=O)N1C2=NC(C(=O)OC)=C(C(=O)OC)[C@@H]3Nc4ccccc4[C@]23C[C@H]1C(=O)OC`, the Potency result in assay [1], in assay [2] and in assay [3] was “inactive” each time.
In the case of `CCCCc1nc2c(c3c1C[C@H](C)OC3)CN(C(=O)Nc1cccc(C#N)c1)CC2`, the Potency entry in assay [1], in assay [4] and in assay [5] was “inactive” each time.
As to `COC(=O)N1C(/C=C/C=C/c2ccc(OC)cc2)=Cc2ccccc2C1CC(C)=O` (stereo not given), the Potency entry in assay [1] and in assay [3] was “inactive” throughout. The Potency in assay [4] was 1510 nM (active).
Turning to `COCCN1C=C2C(=O)C(C)(OC(=O)CCc3ccccc3)C(=O)C=C2C=C1c1ccc(C#N)cc1` (stereo not given), the Potency result in assay [1], in assay [4], in assay [5] and in assay [3] was “inactive” in each case.
As to `COC(=O)C1=C(C(=O)OC)[C@@H]2N(C)c3ccc(OC)cc3[C@@]23C[C@@H](C(=O)OC)N(S(=O)(=O)c2ccc(Br)cc2)C3=N1`, in assay [1], the Potency result was “inactive”. Moreover, the Potency in assay [4] was 1510 nM (active).
Regarding `CC#CCN1c2ccccc2[C@]23C[C@@H](C(=O)OC)N(C(=O)c4cc(C)oc4C)C2=NC(C(=O)OC)=C(C(=O)OC)[C@H]13`, the Potency result in assay [1] was “inactive”. In assay [4], the Potency was 1510 nM (active).
As for `COC(=O)C1=C(C(=O)OC)[C@@H]2Nc3ccccc3[C@@]23C[C@@H](C(=O)OC)N(S(=O)(=O)c2c(C)noc2C)C3=N1`, the Potency entry in assay [1], in assay [4], in assay [5] and in assay [3] was “inactive” each time.
Turning to `CCCCCCC(=O)Cc1cc(OC)c(OC)cc1C=C(C(=O)OCC)C(=O)OCC`, the Potency entry in assay [6], in assay [1], in assay [4], in assay [5] and in assay [3] was “inactive” throughout. The Potency in assay [7] was 3160 nM (active). Besides, the activity change, positive = activation in assay [8] is -90.7% [at 11.4 µM].
Consider `CCCCC1=CC2=CC(=O)C(C)(OC(=O)CC)C(=O)C2=CN1CCOC` (stereo not given), for which the Potency entry in assay [1], in assay [4], in assay [5] and in assay [3] was “inactive” each time.
Take `COC(=O)C1=C(C(=O)OC)[C@@H]2Nc3ccccc3[C@@]23C[C@@H](C(=O)OC)N=C3N1`: the Potency result in assay [1] and in assay [5] was “inactive” in each case.
Turning to `COc1ccc(-c2nc3c(c4c2C[C@H](c2ccccc2)OC4)CN(S(=O)(=O)c2ccc(C#N)cc2)CC3)c(C)c1`, the Potency result in assay [1] was “inactive”. Besides, the Potency in assay [4] was 1510 nM (active).
With `COC(=O)C1=C(C)N(Cc2ccco2)C(=O)N[C@@H]1c1ccc(Br)cc1`, the Potency entry in assay [1], in assay [4], in assay [5] and in assay [3] was “inactive” throughout.
In the case of `COC(=O)C1=C(C(=O)OC)[C@@H]2N(Cc3ccccc3)c3ccccc3[C@@]23C[C@@H](C(=O)OC)N(S(=O)(=O)c2ccc([N+](=O)[O-])cc2)C3=N1`, in assay [1], the Potency entry was “inactive”. Further, the Potency was 1690 nM (active) in assay [4] and 1900 nM (active) in assay [5].
For `Cc1ccc(S(=O)(=O)N2CCc3nc(-c4ccccc4)c4c(c3C2)CO[C@@H](C)C4)cc1`, in that order: “inactive”, “inactive” and “inactive”.
On to `CCOC(=O)CN1C(=O)N[C@@H](CCc2ccccc2)[C@H](C(C)=O)[C@H]1C`, for which the Potency entry in assay [1], in assay [4], in assay [5] and in assay [3] was “inactive” each time.
On to `CCOC(=O)CN1C(=O)N[C@@H](c2cccc(C(F)(F)F)c2)[C@@H](C(=O)OC)[C@H]1C`, for which the Potency entry in assay [1], in assay [4], in assay [5] and in assay [3] was “inactive” in each case.
For `CC1(OC(=O)C2CCCC2)C(=O)C=C2C=C(c3ccsc3)N(c3ccccc3)C=C2C1=O` (stereo not given), the Potency result in assay [1], in assay [4] and in assay [3] was “inactive” in each case.
With `COC(=O)N1C(/C=C/c2ccc3c(c2)OCO3)=Cc2ccccc2C1CC(C)=O` (stereo not given), the Potency entry in assay [1] and in assay [3] was “inactive” throughout. Moreover, the Potency in assay [4] was 2690 nM (active).
With `C=CCN1c2ccccc2[C@]23C[C@@H](C(=O)OC)N(S(=O)(=O)c4ccc5c(c4)OCCN5C)C2=NC(C(=O)OC)=C(C(=O)OC)[C@H]13`, the Potency result in assay [1] was “inactive”. Further, the Potency in assay [4] was 1690 nM (active).
For `C=CCN1C=C2C(=O)C(C)(OC(=O)CC)C(=O)C=C2C=C1CCCC` (stereo not given), the Potency entry in assay [1], in assay [4], in assay [5] and in assay [3] was “inactive” each time.
Consider `C=CCN1C=C2C(=O)C(C)(OC(=O)CCc3ccccc3)C(=O)C=C2C=C1c1ccc(C#N)cc1` (stereo not given), for which the Potency result in assay [1], in assay [2] and in assay [3] was “inactive” in each case.
Turning to `COC(=O)C1=C(C(=O)OC)[C@@H]2N(Cc3ccccc3)c3ccccc3[C@@]23C[C@@H](C(=O)OC)N(S(=O)(=O)c2c(C)noc2C)C3=N1`, the Potency result in assay [1] is “inactive”. Moreover, the Potency in assay [4] is 1690 nM (active).
`COc1ccc(-c2nc3c(c4c2C[C@H](c2ccccc2)OC4)CN(S(=O)(=O)c2c(C)noc2C)CC3)c(C)c1`: the Potency entry in assay [1] was “inactive”. For the same molecule, in assay [5], the Potency was 2130 nM (active).
Turning to `CCOC(=O)CCCNC(=O)N1CCc2nc(COc3ccccc3)c3c(c2C1)CO[C@@H](C)C3`, the Potency result in assay [1] and in assay [3] was “inactive” throughout. In addition, in assay [4], the Potency is 1510 nM (active).
Consider `CC(C)CN1C=C2C(=O)C(C)(OC(=O)CCc3ccccc3)C(=O)C=C2C=C1c1ccc(C#N)cc1` (stereo not given), for which the Potency result in assay [1] and in assay [5] was “inactive” in each case.
In the case of `COC(=O)CCC(=O)OC1(C)C(=O)C2=CN(c3ccc(OC)cc3)C(c3ccc(OC)cc3)=CC2=C(Br)C1=O` (stereo not given), the Potency result in assay [1] and in assay [5] was “inactive” in each case.
